# Source: PubChem BioAssay (EPA / NIEHS)
# Where “and” joins values, the source holds several entries; their conditions need not be identical. Identical values can stand only once. Inconclusive results are not listed. Calls of active or inactive are those of the source. Rule for the calls: active = hit-call score of the fitted dose curve at least 0.9, where 1 is the maximum; inconclusive = response in the unintended direction; inactive = score below 0.9.
# How the values were obtained:
# [1] = target: human CYP2C9, CYP2C9 (gene 1559) (UniProt P11712); assay: NVS_ADME_hCYP2C9: NovaScreen (NVS) CYP450-related Enzyme Activity (ADME) Assay for human CYP2C9 (AID 2283108)
# In short: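 Fluorescence readout of CYP2C9 activity (SF9-expressed human enzyme) at 0.75 h. The primary screen used 10 uM in duplicate, with concentration-response follow-up for actives; acetonitrile was the negative control.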
# [2] = target: Cytochrome P450 2C19 (Homo sapiens) (UniProt P33261); assay: NVS_ADME_hCYP2C19: NovaScreen (NVS) CYP450-related Enzyme Activity (ADME) Assay for human CYP2C19 (AID 2283113);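 note: potency for inhibition seen as loss of fluorescent signal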
# In short: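 Chemicals first screened in duplicate at 10 uM against recombinant human enzyme produced in insect cells; confirmed actives then run as concentration series. Fluorogenic substrate turnover read by fluorescence after 1 h, normalised to acetonitrile.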
# [3] = target: rat CYP2A2, Cyp2a2 (gene 24895) (UniProt P15149); assay: NVS_ADME_rCYP2A2: NovaScreen (NVS) CYP450-related Enzyme Activity (ADME) Assay for rat CYP2A2 (AID 2283116)
# In short: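 Cell-free recombinant rat CYP2A2 activity with fluorogenic substrate, fluorescence read 0.2 h after dosing. Chemicals screened at 10 uM in duplicate, hits then run in concentration-response up to 20 uM; signal loss versus acetonitrile baseline.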
# [4] = target: human Acetylcholinesterase (AChE), ACHE (gene 43) (UniProt P22303); assay: NVS_ENZ_hAChE: NovaScreen (NVS) Enzymatic Assay for human Acetylcholinesterase (AChE) (AID 2283129)
# In short: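 Cell-free colorimetric enzyme-activity assay; compounds read 0.33 hour after dosing, loss of signal vs DMSO baseline. Primary screen in duplicate at 25 uM single concentration, with active compounds retested in concentration series.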
# [5] = target: human Caspase 2 (CASP2), CASP2 (gene 835) (UniProt P42575); assay: NVS_ENZ_hCASP2: NovaScreen (NVS) Enzymatic Assay for human Caspase 2 (CASP2) (AID 2283135)
# In short: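 E. coli-expressed enzyme in a cell-free protease assay, fluorescence read 1 h after dosing. Compounds at 25 uM in duplicate, with concentration-response up to 50 uM for hits; loss of signal against DMSO baseline.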
# [6] = target: human CYP2D6, CYP2D6 (gene 1565) (UniProt P10635); assay: NVS_ADME_hCYP2D6: NovaScreen (NVS) CYP450-related Enzyme Activity (ADME) Assay for human CYP2D6 (AID 2283107)
# In short: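 Compounds were first tested in duplicate at 10 uM against recombinant enzyme produced in insect cells, with substrate turnover measured by fluorescence after 1 hour. Decreased signal, referenced to acetonitrile vehicle, was taken as reduced enzyme activity. Active chemicals went on to concentration-response testing.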
# [7] = target: Cytochrome P450 3A4 (Homo sapiens) (UniProt P08684); assay: NVS_ADME_hCYP3A4: NovaScreen (NVS) CYP450-related Enzyme Activity (ADME) Assay for human CYP3A4 (AID 2283110)
# In short: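 Compounds were first screened in duplicate at 10 uM against recombinant CYP3A4 produced in insect cells, then actives were run in concentration series. Enzyme activity was measured by fluorescence after 0.33 hour, with acetonitrile as baseline.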
# [8] = target: rat CYP3A2, Cyp3a2 (gene 266682) (UniProt P05183); assay: NVS_ADME_rCYP3A2: NovaScreen (NVS) CYP450-related Enzyme Activity (ADME) Assay for rat CYP3A2 (AID 2283128)
# In short: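 Cell-free rat CYP3A2 enzyme assay with fluorescent substrate, read 0.5 h after dosing. Primary duplicate screen at 10 uM; actives run in concentration-response up to 20 uM, relative to acetonitrile baseline.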
# [9] = target: human Caspase 5 (CASP5), CASP5 (gene 838) (UniProt P51878); assay: NVS_ENZ_hCASP5: NovaScreen (NVS) Enzymatic Assay for human Caspase 5 (CASP5) (AID 2283137)
# In short: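 Recombinant human caspase 5 expressed in E. coli, fluorogenic substrate, fluorescence read 2 h after dosing. Single-point 25 uM duplicate screen, then concentration-response to maximum 50 uM for actives; DMSO baseline.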
# [10] = target: human Beta-secretase (BACE), BACE1 (gene 23621) (UniProt P56817); assay: NVS_ENZ_hBACE: NovaScreen (NVS) Enzymatic Assay for human Beta-secretase (BACE) (AID 2283140);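 note: hits are inhibitors that reduce fluorescent substrate signal versus DMSO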
# In short: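 Cell-free assay of recombinant Sf9-expressed human BACE with fluorescent substrate, read by fluorescence intensity after 1 h. Primary screen in duplicate at 25 uM; actives then run in concentration series; loss of signal relative to DMSO.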
# [11] = target: human AMP-activated Protein Kinase, alpha 1 (AMPKa1), PRKAA1 (gene 5562) (UniProt Q13131); assay: NVS_ENZ_hAMPKa1: NovaScreen (NVS) Enzymatic Assay for human AMP-activated Protein Kinase, alpha 1 (AMPKa1) (AID 2283130)
# In short: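 Recombinant human AMPKα1 activity was measured cell-free by fluorescent substrate conversion with electrophoretic mobility-shift separation, 1 h after dosing. Duplicate single-point screening was at 25 uM; actives (≥30% inhibition) were retested in concentration-response up to 50 uM.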
# [12] = target: human CYP4F12, CYP4F12 (gene 66002) (UniProt Q9HCS2); assay: NVS_ADME_hCYP4F12: NovaScreen (NVS) CYP450-related Enzyme Activity (ADME) Assay for human CYP4F12 (AID 2283111)
# In short: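 Cell-free fluorescence assay of recombinant human CYP4F12 activity on a specific substrate, read 0.5 h after dosing. Primary screen in duplicate at 10 uM, then concentration series for actives; loss of signal fitted against acetonitrile negative control.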
# [13] = target: rat CYP2D1, Cyp2d1 (gene 266684) (UniProt P10633); assay: NVS_ADME_rCYP2D1: NovaScreen (NVS) CYP450-related Enzyme Activity (ADME) Assay for rat CYP2D1 (AID 2283122)
# In short: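 Cell-free fluorescence enzyme-activity assay on extracted rat CYP2D1 protein, read 0.75 h after dosing. Primary screen in duplicate at 10 uM; qualifying chemicals then run in concentration-response to 20 uM max, loss-of-signal versus acetonitrile baseline.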
# [14] = tested on: rat CYP3A1, gene 25642; assay: NVS_ADME_rCYP3A1: NovaScreen (NVS) CYP450-related Enzyme Activity (ADME) Assay for rat CYP3A1 (AID 2283126)
# In short: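 Cell-free recombinant CYP assay with fluorescent substrate, read 0.5 h after dosing. Screened at 10 uM in duplicate, hits at up to 20 uM in concentration-response; loss of signal versus acetonitrile baseline.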
# [15] = target: human AKT serine/threonine Kinase 1 (AKT1), AKT1 (gene 207) (UniProt P31749); assay: NVS_ENZ_hAKT1: NovaScreen (NVS) Enzymatic Assay for human AKT serine/threonine Kinase 1 (AKT1) (AID 2283138)
# In short: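 Recombinant human AKT1 with a specific substrate, product separated by electrophoretic mobility shift, read after 1 h. Compounds at 25 uM in duplicate, then concentration-response up to 50 uM for hits; inhibition relative to DMSO.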
# [16] = target: human Caspase 10 (CASP10), CASP10 (gene 843) (UniProt Q92851); assay: NVS_ENZ_hCASP10: NovaScreen (NVS) Enzymatic Assay for human Caspase 10 (CASP10) (AID 2283133)
# In short: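 Recombinant human caspase-10 from E. coli, cell-free fluorogenic substrate assay read 1 h after dosing. Primary duplicate screen at 25 uM; hits (e.g. ≥30% inhibition) run singly in concentration-response up to 50 uM, normalised to DMSO.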
# Chain of human Beta-secretase (BACE), BACE1 (gene 23621) (P56817 whole entry, looked up): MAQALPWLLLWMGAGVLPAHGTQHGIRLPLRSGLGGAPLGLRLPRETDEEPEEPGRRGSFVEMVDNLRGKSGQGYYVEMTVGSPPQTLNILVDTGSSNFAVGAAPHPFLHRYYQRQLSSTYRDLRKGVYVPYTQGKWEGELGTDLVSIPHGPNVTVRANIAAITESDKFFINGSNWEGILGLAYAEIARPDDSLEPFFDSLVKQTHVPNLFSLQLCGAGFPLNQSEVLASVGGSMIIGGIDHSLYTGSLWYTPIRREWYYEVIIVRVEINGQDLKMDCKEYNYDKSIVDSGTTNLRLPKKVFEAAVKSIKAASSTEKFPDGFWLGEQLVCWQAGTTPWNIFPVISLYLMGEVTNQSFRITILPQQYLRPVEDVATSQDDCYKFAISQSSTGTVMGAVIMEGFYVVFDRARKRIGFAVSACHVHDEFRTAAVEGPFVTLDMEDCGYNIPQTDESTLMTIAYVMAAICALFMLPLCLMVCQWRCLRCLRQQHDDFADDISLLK
# Chain of human AMP-activated Protein Kinase, alpha 1 (AMPKa1), PRKAA1 (gene 5562) (Q13131 whole entry, looked up): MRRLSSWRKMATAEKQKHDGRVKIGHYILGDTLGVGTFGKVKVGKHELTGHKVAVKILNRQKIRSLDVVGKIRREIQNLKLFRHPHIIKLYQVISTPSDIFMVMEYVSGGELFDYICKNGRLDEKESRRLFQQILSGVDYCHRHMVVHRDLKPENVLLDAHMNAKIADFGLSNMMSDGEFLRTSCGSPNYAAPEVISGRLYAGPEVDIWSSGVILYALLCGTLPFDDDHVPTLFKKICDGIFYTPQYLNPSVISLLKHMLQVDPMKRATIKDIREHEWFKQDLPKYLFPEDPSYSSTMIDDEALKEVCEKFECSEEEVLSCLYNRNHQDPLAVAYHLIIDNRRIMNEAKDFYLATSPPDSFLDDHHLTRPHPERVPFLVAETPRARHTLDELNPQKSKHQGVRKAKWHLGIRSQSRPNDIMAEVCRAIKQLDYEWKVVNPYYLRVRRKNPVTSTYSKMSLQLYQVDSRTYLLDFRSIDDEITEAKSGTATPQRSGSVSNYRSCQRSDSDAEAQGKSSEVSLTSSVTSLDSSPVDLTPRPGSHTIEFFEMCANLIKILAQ
# Chain of human CYP2C9, CYP2C9 (gene 1559) (P11712 whole entry, looked up): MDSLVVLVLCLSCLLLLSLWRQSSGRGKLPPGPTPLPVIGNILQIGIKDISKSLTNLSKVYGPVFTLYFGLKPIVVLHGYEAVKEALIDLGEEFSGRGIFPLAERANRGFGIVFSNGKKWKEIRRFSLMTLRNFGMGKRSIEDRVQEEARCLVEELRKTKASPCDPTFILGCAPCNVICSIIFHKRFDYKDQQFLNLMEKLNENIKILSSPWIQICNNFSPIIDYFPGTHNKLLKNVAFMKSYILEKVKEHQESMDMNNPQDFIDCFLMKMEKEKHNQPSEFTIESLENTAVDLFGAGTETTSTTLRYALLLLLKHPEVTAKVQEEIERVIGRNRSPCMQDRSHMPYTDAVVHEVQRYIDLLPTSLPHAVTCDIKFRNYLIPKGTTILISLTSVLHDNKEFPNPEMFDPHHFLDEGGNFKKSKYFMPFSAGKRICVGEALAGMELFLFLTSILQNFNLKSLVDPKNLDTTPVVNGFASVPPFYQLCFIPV
# Chain of human Acetylcholinesterase (AChE), ACHE (gene 43) (P22303 whole entry, looked up): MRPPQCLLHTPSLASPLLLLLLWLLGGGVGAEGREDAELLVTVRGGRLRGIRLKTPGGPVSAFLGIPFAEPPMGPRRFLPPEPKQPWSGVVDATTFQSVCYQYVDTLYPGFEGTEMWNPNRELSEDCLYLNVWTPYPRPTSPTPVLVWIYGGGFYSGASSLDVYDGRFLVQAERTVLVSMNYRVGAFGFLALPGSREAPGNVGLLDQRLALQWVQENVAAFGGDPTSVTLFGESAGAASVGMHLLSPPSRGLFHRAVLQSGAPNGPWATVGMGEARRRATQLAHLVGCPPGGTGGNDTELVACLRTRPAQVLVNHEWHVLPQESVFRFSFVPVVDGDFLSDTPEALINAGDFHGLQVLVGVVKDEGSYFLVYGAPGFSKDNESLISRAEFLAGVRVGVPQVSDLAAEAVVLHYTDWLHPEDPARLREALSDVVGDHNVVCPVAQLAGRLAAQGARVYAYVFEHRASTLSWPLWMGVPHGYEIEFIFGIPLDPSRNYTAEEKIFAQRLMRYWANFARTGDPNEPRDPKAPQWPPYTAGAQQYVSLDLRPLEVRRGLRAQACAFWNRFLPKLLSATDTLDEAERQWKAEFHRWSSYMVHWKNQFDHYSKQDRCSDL
# Chain of human Caspase 5 (CASP5), CASP5 (gene 838) (P51878 whole entry, looked up): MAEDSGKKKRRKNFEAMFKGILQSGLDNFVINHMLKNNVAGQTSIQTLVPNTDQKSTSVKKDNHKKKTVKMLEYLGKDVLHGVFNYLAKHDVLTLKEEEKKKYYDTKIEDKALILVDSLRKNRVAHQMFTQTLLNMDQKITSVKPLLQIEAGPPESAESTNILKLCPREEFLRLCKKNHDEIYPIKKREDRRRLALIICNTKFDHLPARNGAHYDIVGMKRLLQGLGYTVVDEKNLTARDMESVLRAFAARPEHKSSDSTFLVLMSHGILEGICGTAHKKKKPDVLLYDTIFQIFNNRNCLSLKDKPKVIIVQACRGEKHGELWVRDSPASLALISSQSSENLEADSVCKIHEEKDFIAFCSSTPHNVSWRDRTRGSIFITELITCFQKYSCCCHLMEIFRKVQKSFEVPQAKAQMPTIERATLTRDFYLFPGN
# Chain of human Caspase 2 (CASP2), CASP2 (gene 835) (P42575 whole entry, looked up): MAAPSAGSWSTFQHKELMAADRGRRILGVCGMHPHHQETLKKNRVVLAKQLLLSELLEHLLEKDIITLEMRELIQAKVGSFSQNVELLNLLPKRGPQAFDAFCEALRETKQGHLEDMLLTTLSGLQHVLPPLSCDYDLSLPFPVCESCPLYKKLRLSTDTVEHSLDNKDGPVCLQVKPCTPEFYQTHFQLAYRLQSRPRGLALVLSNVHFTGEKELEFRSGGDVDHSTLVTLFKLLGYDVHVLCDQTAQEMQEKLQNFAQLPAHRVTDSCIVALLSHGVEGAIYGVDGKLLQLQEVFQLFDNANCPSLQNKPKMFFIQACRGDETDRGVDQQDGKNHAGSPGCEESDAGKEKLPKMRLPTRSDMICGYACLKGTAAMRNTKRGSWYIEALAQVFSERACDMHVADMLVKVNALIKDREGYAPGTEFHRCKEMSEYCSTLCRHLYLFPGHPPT
# Chain of human CYP2D6, CYP2D6 (gene 1565) (P10635 whole entry, looked up): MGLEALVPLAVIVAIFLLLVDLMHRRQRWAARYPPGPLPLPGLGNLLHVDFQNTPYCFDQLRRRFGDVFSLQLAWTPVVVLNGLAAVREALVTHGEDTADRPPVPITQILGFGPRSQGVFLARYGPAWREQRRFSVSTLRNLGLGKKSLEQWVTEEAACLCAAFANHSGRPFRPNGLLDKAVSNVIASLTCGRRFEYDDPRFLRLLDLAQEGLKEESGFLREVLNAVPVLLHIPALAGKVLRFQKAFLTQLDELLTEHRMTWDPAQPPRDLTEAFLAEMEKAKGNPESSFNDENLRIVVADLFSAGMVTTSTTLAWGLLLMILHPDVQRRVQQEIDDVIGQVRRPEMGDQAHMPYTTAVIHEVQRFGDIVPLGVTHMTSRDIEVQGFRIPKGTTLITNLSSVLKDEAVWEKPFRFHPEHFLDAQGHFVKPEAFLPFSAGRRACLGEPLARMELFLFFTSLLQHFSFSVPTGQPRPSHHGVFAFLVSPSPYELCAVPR
# Chain of Cytochrome P450 3A4 (Homo sapiens) (P08684 whole entry, looked up): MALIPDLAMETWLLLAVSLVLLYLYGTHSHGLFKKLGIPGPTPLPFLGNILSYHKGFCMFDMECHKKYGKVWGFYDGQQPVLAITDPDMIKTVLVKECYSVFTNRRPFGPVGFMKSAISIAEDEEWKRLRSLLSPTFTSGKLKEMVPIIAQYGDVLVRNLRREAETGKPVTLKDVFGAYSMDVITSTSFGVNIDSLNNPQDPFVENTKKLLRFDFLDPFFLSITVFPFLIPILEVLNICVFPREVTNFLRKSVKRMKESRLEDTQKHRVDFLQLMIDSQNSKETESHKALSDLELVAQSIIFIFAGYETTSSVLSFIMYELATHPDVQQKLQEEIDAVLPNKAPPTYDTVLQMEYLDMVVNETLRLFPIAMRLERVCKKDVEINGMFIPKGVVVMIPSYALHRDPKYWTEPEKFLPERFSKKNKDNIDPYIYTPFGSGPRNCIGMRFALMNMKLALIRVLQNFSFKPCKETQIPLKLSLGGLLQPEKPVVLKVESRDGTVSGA
# Chain of human CYP4F12, CYP4F12 (gene 66002) (Q9HCS2 whole entry, looked up): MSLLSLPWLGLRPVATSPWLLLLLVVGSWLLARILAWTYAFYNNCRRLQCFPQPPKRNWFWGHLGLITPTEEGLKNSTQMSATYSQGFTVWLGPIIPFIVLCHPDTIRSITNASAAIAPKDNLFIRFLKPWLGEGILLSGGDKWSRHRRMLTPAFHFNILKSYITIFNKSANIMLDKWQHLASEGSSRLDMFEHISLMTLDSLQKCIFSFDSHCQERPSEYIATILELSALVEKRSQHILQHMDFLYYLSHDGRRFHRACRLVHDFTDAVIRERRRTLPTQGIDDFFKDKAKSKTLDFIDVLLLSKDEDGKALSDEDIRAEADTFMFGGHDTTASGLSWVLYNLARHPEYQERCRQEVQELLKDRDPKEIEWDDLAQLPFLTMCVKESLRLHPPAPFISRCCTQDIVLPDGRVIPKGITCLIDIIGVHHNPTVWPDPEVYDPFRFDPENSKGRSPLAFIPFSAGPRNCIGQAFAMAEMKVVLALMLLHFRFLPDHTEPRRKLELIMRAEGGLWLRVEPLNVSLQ
compound,measurement,setting,value
NS(=O)(=O)C(F)(F)C(F)(F)C(F)(F)C(F)(F)C(F)(F)C(F)(F)C(F)(F)C(F)(F)F,AC50,[1],1.97 µM (active)
C[C@]12CCC(=O)C=C1CC[C@@H]1[C@@H]2CC[C@]2(C)C(=O)CC[C@@H]12,AC50,[2],10 µM (active) and 6.19 µM (active) and 5.77 µM (active)
same,AC50,[3],1.52 µM (active)
same,outcome,[4],inactive
same,outcome,[5],inactive
CO/C=C(/C(=O)OC)c1ccccc1COc1cccc(C(F)(F)F)n1,outcome,[6],inactive
same,AC50,[1],6.85 µM (active)
same,AC50,[2],1 µM (active)
CCCCCCCCOC(=O)c1ccccc1C(=O)OCCCCCCCC,outcome,[4],inactive
CCCCCCCCCC[N+](C)(C)CCCCCCCCCC,AC50,[6],1.38 µM (active)
same,AC50,[7],9.61 µM (active)
same,AC50,[2],6.37 µM (active)
same,AC50,[4],12.4 µM (active)
CCC(C)(CC)c1cc(NC(=O)c2c(OC)cccc2OC)on1,AC50,[1],2.79 µM (active)
same,AC50,[2],5.05 µM (active)
same,AC50,[8],981 nM (active)
same,outcome,[9],inactive
CCOC(=O)C(O)(c1ccc(Cl)cc1)c1ccc(Cl)cc1,AC50,[2],0.596 µM (active)
CCC(C)c1cc([N+](=O)[O-])cc([N+](=O)[O-])c1O (stereo not drawn),AC50,[2],15.2 µM (active)
CCCCCCCCCc1ccc(O)cc1,outcome,[10],inactive
O=C(NC(=O)c1cc(F)c(F)cc1Cl)Nc1cc(F)ccc1N1CCC(C(=O)O)CC1,AC50,[10],7.81 µM (active)
CC#Cc1cc(C)nc(Nc2ccccc2)n1,outcome,[11],inactive
ClC1=C(Cl)[C@]2(Cl)[C@@H]3[C@@H]4C[C@@H]([C@H]5O[C@@H]45)[C@@H]3[C@@]1(Cl)C2(Cl)Cl,AC50,[2],3.57 µM (active)
Oc1c(Cl)c(Cl)c(Cl)c(Cl)c1Cl,outcome,[10],inactive
COS(=O)(=O)OC,outcome,[5],inactive
COc1ccc(O)c(C(C)(C)C)c1,AC50,[1],10 µM (active)
same,AC50,[2],12.1 µM (active)
Oc1ccc(C(c2ccc(O)cc2)(C(F)(F)F)C(F)(F)F)cc1,AC50,[1],0.406 µM (active)
same,AC50,[7],7.65 µM (active)
same,AC50,[12],3.97 µM (active)
same,AC50,[2],0.145 µM (active)
same,outcome,[4],inactive
same,AC50,[11],13.5 µM (active)
same,outcome,[10],inactive
O=C(O)C(F)(F)C(F)(F)C(F)(F)C(F)(F)C(F)(F)F,outcome,[11],inactive
CCNc1nc(NC(C)C)nc(SC)n1,AC50,[2],4.91 µM (active)
same,outcome,[13],inactive
same,AC50,[14],6.58 µM (active)
same,outcome,[15],inactive
O=C(O)C(F)(F)C(F)(F)C(F)(F)C(F)(F)C(F)(F)C(F)(F)C(F)(F)C(F)(F)C(F)(F)F,AC50,[1],1.12 µM (active)
same,outcome,[16],inactive
same,AC50,[9],12.7 µM (active)
same,AC50,[10],3.53 µM (active)
